Bioassay records as filed in PubChem BioAssay.
C diff HTS = inhibitors of Clostridium difficile growth. growth activity, negative = inhibition, % at 16 µg/mL (by protocol). Clostridium difficile clinical isolate growth, OD600, 24 h; stronger effect = lower value. 86,000 compounds, 0.25% hits. AID 1259249;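 active = mean growth activity at or below -80% and every replicate also at or below -80%; inconclusive = mean at or below -80% but some replicate above -80%; inactive = mean growth activity above -80%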;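 also: 0% = DMSO wells and -100% = levofloxacin 16 µg/mL wells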
T cruzi growth-1 = T. cruzi proliferation inhibition | T. cruzi beta-gal in NIH3T3, GalScreen luminescence, 90 h | 77,000 compounds, 5.9% hits | inhibition, % at 8.34 µM;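 active = mean inhibition above about 93%, with at least 55% of replicates each passing it, limit read from the data, passing the limit was not always enough; inconclusive = only one of those two conditions holds; inactive = neither condition holds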
Pf Dd2 growth = blocks growth of Plasmodium falciparum Dd2 parasites; P. falciparum Dd2 growth, SYBR Green, 72 h; stronger effect = lower value; activity change, % at 10 µM; 94,000 compounds, 2.3% hits; AID 1159554; in the data active = activity change below about -80%; inconclusive = no clear call, values can overlap the other calls
T cruzi growth-2 = inhibitors of T. cruzi proliferation. 5,600 compounds, 72% hits. AID 651739. shares compounds with T cruzi growth-1. T. cruzi beta-gal in NIH3T3, GalScreen luminescence, 90 h. inhibition, % at 8.35 µM;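 active = mean replicate inhibition above about 95% and at least 55% of replicates individually reaching it, limit read from the data; inconclusive = only one of the two criteria is met; inactive = neither criterion is met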
T cruzi growth-3 = inhibitors of T. cruzi proliferation; 5,600 compounds, 21% hits; shares compounds with T cruzi growth-1; inhibition, % at 2.09 µM; T. cruzi beta-gal in NIH3T3, GalScreen luminescence, 90 h;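 active = mean inhibition above about 95%, with at least 55% of replicates also reaching it, limit read from the data; inconclusive = meets just one of the two conditions; inactive = meets neither condition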;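 also: plate controls were neutral control median for no effect and positive control median for full effect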
NIH3T3 tox = cytotoxicity in mouse NIH/3T3 fibroblasts; NIH/3T3 viability, CellTiter-Glo ATP luminescence, 90 h; cytotoxicity (signal decrease), % at 8.35 µM; AID 651742; shares compounds with T cruzi growth-1; 5,600 compounds, 14% hits;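 active = mean signal decrease across replicates above about 35% based on untreated-well scatter, with enough replicates individually passing, limit read from the data; inconclusive = no rule stated though some were filed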;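 also: 0% = median of neutral control wells and 100% = median of positive control wells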
NIH3T3 tox 2 = NIH/3T3 (mouse) viability loss; shares compounds with T cruzi growth-1; inhibition, % at 24.9 µM; NIH/3T3 viability, CellTiter-Glo ATP luminescence, 90 h; AID 651744; 5,600 compounds, 56% hits;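 active = mean loss of cell viability signal at or above a set limit, and enough replicates individually reaching it; inconclusive = meets only the mean limit or only the replicate share; inactive = meets neither condition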;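 also: 0% = median of neutral control wells and 100% = median of positive control wells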
Numbers without * were called inactive; ? = inconclusive; . = not tested or not shown. In the library only some 6.7% were active in any assay of this set; here they are far more common.

SMILES | C diff HTS | T cruzi growth-1 | Pf Dd2 growth | T cruzi growth-2 | T cruzi growth-3 | NIH3T3 tox | NIH3T3 tox 2
O=C(C[C@H]1C[C@H]2c3cc(NC(=O)NC4CCCCC4)ccc3O[C@H]2[C@@H](CO)O1)NCc1ccccc1 | . | 97* | 0 | 59 | 10 | 13 | 8
CC(C)C#Cc1ccc2c(c1)O[C@@H](CN(C)C(=O)C1CCC1)[C@@H](C)CN([C@H](C)CO)S2(=O)=O | . | 80 | -44 | . | . | . | .
O=C(NCCc1ccccc1)[C@@H]1[C@@H](CO)[C@@H]2Cn3c(cccc3=O)[C@H]1N2C(=O)C1CCC1 | 0 | ? | -7 | -15 | 11 | -21 | 0
Cc1ccc(S(=O)(=O)Nc2ccc3c(c2)C(=O)N([C@@H](C)CO)C[C@@H](C)[C@@H](CN(C)S(=O)(=O)c2ccc(C)cc2)OCCCC[C@@H](C)O3)cc1 | . | 91 | -56 | . | . | . | .
C[C@@H]1CN([C@H](C)CO)C(=O)Cc2cc(NC(=O)CCN3CCOCC3)ccc2O[C@H]1CN(C)C(=O)Nc1ccc(F)cc1 | 3 | 99* | 20 | 61 | 25 | 7 | 7
C[C@@H]1CCCCO[C@H](CN(C)Cc2ccc(C(=O)Nc3ccccc3N)cc2)[C@@H](C)CN([C@H](C)CO)C(=O)c2cc(NS(=O)(=O)c3cn(C)cn3)ccc2O1 | 11 | -8 | -11 | . | . | . | .
C[C@@H]1CN([C@H](C)CO)C(=O)c2cc(NC(=O)Cc3ccccc3)ccc2O[C@@H](C)CCCCO[C@H]1CN(C)C | 1 | -7 | -16 | . | . | . | .
CC(C)CC#Cc1ccc([C@H]2[C@@H](CO)N3CCCCN(C(=O)NC4CCCC4)C[C@@H]23)cc1 | -27 | 118* | 2 | 110* | 79 | 19 | 104*
CCNC(=O)C[C@@H]1CC[C@H]2[C@@H](COc3ccc(NC(=O)c4ccc(F)cc4)cc3C(=O)N2C)O1 | 8 | 6 | -2 | . | . | . | .
O=C(C[C@@H]1CC[C@H](NC(=O)C2CC2)[C@@H](CO)O1)NC1CCC1 | . | -21 | 7 | . | . | . | .
C[C@H](CO)N1C[C@H](C)[C@H](CN(C)Cc2ccc(-c3ccccc3)cc2)Oc2c(NS(=O)(=O)c3cccs3)cccc2C1=O | 15 | 97* | -19 | 87 | 30 | 15 | 13
CNC[C@@H]1OCCCC[C@H](C)Oc2ccc(NC(=O)NC3CCCCC3)cc2C(=O)N([C@@H](C)CO)C[C@@H]1C | -1 | 111* | 17 | -22 | -1 | -15 | -6
CCC(=O)Nc1ccc2c(c1)OC[C@@H](C)N(CC1CCCCC1)C[C@H](C)[C@@H](OC)CN(C)C2=O | -2 | -4 | -11 | . | . | . | .
CCC(=O)N1C[C@@H](C)[C@H](OC)CN(C)C(=O)c2cc(NS(C)(=O)=O)ccc2OC[C@H]1C | -2 | -21 | 26 | . | . | . | .
CCNC(=O)[C@@H]1[C@@H](CO)[C@@H]2Cn3c(ccc(-c4ccncc4)c3=O)[C@@H]2N1Cc1ccccc1 | 1 | 42 | 7 | . | . | . | .
Cc1ccc(S(=O)(=O)N(C)C[C@H]2Oc3c(NC(=O)c4cnccn4)cccc3C(=O)N([C@@H](C)CO)C[C@@H]2C)cc1 | -2 | 61 | -29 | . | . | . | .
N#C[C@H]1[C@@H](c2ccccc2-c2cccc(F)c2)[C@H](CO)N1C(=O)C1CCCC1 | -3 | . | -25 | . | . | . | .
COc1ccc(S(=O)(=O)Nc2ccc3c(c2)C(=O)N([C@@H](C)CO)C[C@@H](C)[C@H](CN(C)S(=O)(=O)c2ccc(OC)cc2)OCCCC[C@H](C)O3)cc1 | -5 | 78 | -43 | . | . | . | .
N#C[C@H]1[C@H](c2ccc(C#CC3CCCC3)cc2)[C@H](CO)N1C(=O)Nc1ccc(F)cc1 | -11 | 103* | -30 | 106* | 76 | 4 | 105*
O=C(C[C@H]1CC[C@@H]2[C@H](COC[C@@H](O)CN2C(=O)Nc2ccc(F)cc2)O1)NCCc1ccncc1 | . | 72 | 4 | . | . | . | .
O=C([C@@H]1[C@@H](CO)[C@@H]2Cn3c(cccc3=O)[C@H]1N2CC1CC1)N1CCc2ccccc2C1 | -10 | 121* | . | -8 | -10 | 18 | 12
COc1ccccc1S(=O)(=O)N[C@H]1CC[C@@H](CC(=O)N2CCN(C)CC2)O[C@H]1CO | . | -44 | 9 | . | . | . | .
CO[C@H]1CN(C)C(=O)c2cc(NC(=O)C3CCC3)ccc2OC[C@@H](C)N(Cc2cccnc2)C[C@@H]1C | . | 103* | 12 | 62 | -6 | 8 | 6
O=S(=O)(c1ccc2ccccc2c1)N1CCN(Cc2ccc(OCCO)cc2)CC1 | 2 | . | . | . | . | . | .
CO[C@H]1CN(C)C(=O)c2cc(NC(=O)CC(F)(F)F)ccc2OC[C@H](C)N(CCC(F)(F)F)C[C@@H]1C | . | 10 | 12 | . | . | . | .
SMILES | C diff HTS | T cruzi growth-1 | Pf Dd2 growth | T cruzi growth-2 | T cruzi growth-3 | NIH3T3 tox | NIH3T3 tox 2
C[C@H](CO)N1C[C@H](C)[C@H](CN(C)Cc2cccc(C(=O)O)c2)OCc2ccccc2-c2c(n(C)c3ccccc23)C1=O | 1 | -16 | 49 | . | . | . | .
Cc1ccccc1S(=O)(=O)N1CCCCN2[C@H](CO)[C@@H](c3ccc(-c4cccnc4)cc3)[C@@H]2C1 | -16 | 74 | 8 | . | . | . | .
O=C(c1ccccc1F)N1C[C@@H]2[C@H](c3ccccc31)[C@H](CO)N2C(=O)c1ccc(F)cc1 | 2 | 26 | -35 | . | . | . | .
O=C(C[C@@H]1C=C[C@@H](NC(=O)c2ccc3c(c2)OCO3)[C@@H](CO)O1)NCc1ccc(Cl)cc1 | 0 | 60 | -12 | . | . | . | .
O=S(=O)(NC[C@@H]1N[C@@H](CO)[C@H]1c1ccccc1)c1ccccc1 | -1 | 104* | -16 | 68 | 14 | 10 | 12
COCC(=O)Nc1ccc2c(c1)[C@@H]1C[C@@H](CC(=O)NCc3ccc(-c4ccccc4)cc3)O[C@@H](CO)[C@@H]1O2 | 1 | ? | -9 | 35 | -43 | 37* | 23
OC[C@@H]1[C@H](c2ccc(C#Cc3ccccc3F)cc2)[C@H]2CN(Cc3cncnc3)CCCCN12 | -1 | 118* | -76 | 103* | 96* | 44* | 105*
C[C@H](CO)N1C[C@H](C)[C@@H](CN(C)C(=O)Nc2cccc3ccccc23)Oc2c(NC(=O)Nc3ccc(C(F)(F)F)cc3)cccc2C1=O | 15 | 97* | -34 | 104* | 49 | 30 | 103*
C[C@H](CO)N1C[C@H](C)[C@H](CN(C)S(=O)(=O)c2cccs2)Oc2ccc(NS(=O)(=O)c3ccc(F)cc3)cc2CC1=O | 9 | 21 | -53 | . | . | . | .
